{"source": "the OligoGym collection", "data": [{"target": "TRIM48", "assay": "pooled miR-30 sensor sort-seq; sequence = guide strand", "conditions": "shRNA", "values": [{"sequence": "TTAACAGCTTCTCCCAGTGTTC", "sensor-assay potency score (higher = more potent)": -1.29}, {"sequence": "ATGTCGTTCTTAACACACCCAA", "sensor-assay potency score (higher = more potent)": -1.03}, {"sequence": "TTTCTCTGCTGTATTGTCTTTA", "sensor-assay potency score (higher = more potent)": -0.0647}, {"sequence": "TTCTTTAACAGCTTCTCCCAGT", "sensor-assay potency score (higher = more potent)": -0.186}, {"sequence": "TTCTCAAATCTCCACATCGGAA", "sensor-assay potency score (higher = more potent)": -1.49}, {"sequence": "TTCTCTGCTGTATTGTCTTTAT", "sensor-assay potency score (higher = more potent)": -1.43}, {"sequence": "TTCTCTGATTTTCACAAGCTTT", "sensor-assay potency score (higher = more potent)": -1.29}, {"sequence": "TGCTGTATTGTCTTTATGCATT", "sensor-assay potency score (higher = more potent)": -1.57}, {"sequence": "TTTCTTTAACAGCTTCTCCCAG", "sensor-assay potency score (higher = more potent)": -0.688}, {"sequence": "AAACCGAACCTATTTGTCCTGT", "sensor-assay potency score (higher = more potent)": 0.0588}, {"sequence": "AACATCTTCTTTGTCTCCCTGT", "sensor-assay potency score (higher = more potent)": 0.214}, {"sequence": "TGTCGTTCTTAACACACCCAAG", "sensor-assay potency score (higher = more potent)": -1.51}]}, {"target": "TRIM50", "assay": "pooled miR-30 sensor sort-seq; sequence = guide strand", "conditions": "shRNA", "values": [{"sequence": "TAGTCGAAGCGCTCAGGCTGGC", "sensor-assay potency score (higher = more potent)": -0.915}, {"sequence": "TCATAGTGCAGGTAGAGCCCGA", "sensor-assay potency score (higher = more potent)": -0.353}, {"sequence": "TTGTGGTGGTCCTCATTGCCGA", "sensor-assay potency score (higher = more potent)": -1.14}, {"sequence": "TGGAACTTCCGGATGAACTTGT", "sensor-assay potency score (higher = more potent)": -0.0502}, {"sequence": "TTCAGCTTGCCCTTACGGCTGG", "sensor-assay potency score (higher = more potent)": -0.338}, {"sequence": "TTCCGGATGAACTTGTGGTGGT", "sensor-assay potency score (higher = more potent)": -0.035}, {"sequence": "TGAACTTGTGGTGGTCCTCATT", "sensor-assay potency score (higher = more potent)": -1.36}, {"sequence": "TTCGCCCTGCTCATAGTGCAGG", "sensor-assay potency score (higher = more potent)": -1.35}, {"sequence": "AAAACTTTCCGGAAGAGCCTTT", "sensor-assay potency score (higher = more potent)": -0.209}, {"sequence": "TGCTGTAGTCGAAGCGCTCAGG", "sensor-assay potency score (higher = more potent)": -1.06}, {"sequence": "TTGGGCAGGGAGCTGCTGCCGT", "sensor-assay potency score (higher = more potent)": -1.11}, {"sequence": "TCCAACTTGAGAGGCTCCGGGG", "sensor-assay potency score (higher = more potent)": -1.47}]}, {"target": "TRIM54", "assay": "pooled miR-30 sensor sort-seq; sequence = guide strand", "conditions": "shRNA", "values": [{"sequence": "TCGCTGAGCTCACTCTTCTGGC", "sensor-assay potency score (higher = more potent)": -0.97}, {"sequence": "TTTGGAGAACATCTCCAGGCAG", "sensor-assay potency score (higher = more potent)": -0.659}, {"sequence": "TAACAACTGCTTCTGCCTCCGG", "sensor-assay potency score (higher = more potent)": -0.255}, {"sequence": "TCCATCTGTGTGATCACTGCTT", "sensor-assay potency score (higher = more potent)": -0.164}, {"sequence": "TTATTGATCAGCTCCTTGGCCT", "sensor-assay potency score (higher = more potent)": -0.188}, {"sequence": "TAGTCTGGCACACCTCCTCCAT", "sensor-assay potency score (higher = more potent)": -1.55}, {"sequence": "TGGTTTGGAGAACATCTCCAGG", "sensor-assay potency score (higher = more potent)": -1.46}, {"sequence": "TTGGAGAACATCTCCAGGCAGA", "sensor-assay potency score (higher = more potent)": -0.654}, {"sequence": "AACAACTGCTTCTGCCTCCGGC", "sensor-assay potency score (higher = more potent)": -0.512}, {"sequence": "TTGTCCTCGATAGTCTGGCACA", "sensor-assay potency score (higher = more potent)": -1.37}, {"sequence": "TTGCCTGCCACCAGCATCGCGA", "sensor-assay potency score (higher = more potent)": -1.1}, {"sequence": "TTTAACAACTGCTTCTGCCTCC", "sensor-assay potency score (higher = more potent)": 0.72}]}]}
